# Sampled rows, rich in hits. Any-hit rate of the full collection: about 2.4%.
# SENP6 inh – SENP6 protease inhibition | Recombinant SENP6 catalytic domain, aminoluciferin luminescence | inhibition, % at 10 µM | 330,000 tested, 1.8% active;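 active means inhibition above about 50% at the single tested dose, limit read from the data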;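 further: plate controls were DMSO wells with enzyme for no effect and DMSO wells lacking enzyme for full effect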
# SENP7 inh – blocks the human protease SENP7; Q9BQF6; recombinant SENP7, Z-RLRGG-aminoluciferin luminescence, 40 min; inhibition, % at 5 µM; 330,000 tested, 1.5% active; AID 434973;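 active means inhibition above about 50% at the single test dose, limit read from the data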;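 further: plate controls were DMSO with enzyme for no effect and no enzyme buffer wells for full effect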
# Target sequence (Q9BQF6 706-1050 limits assumed): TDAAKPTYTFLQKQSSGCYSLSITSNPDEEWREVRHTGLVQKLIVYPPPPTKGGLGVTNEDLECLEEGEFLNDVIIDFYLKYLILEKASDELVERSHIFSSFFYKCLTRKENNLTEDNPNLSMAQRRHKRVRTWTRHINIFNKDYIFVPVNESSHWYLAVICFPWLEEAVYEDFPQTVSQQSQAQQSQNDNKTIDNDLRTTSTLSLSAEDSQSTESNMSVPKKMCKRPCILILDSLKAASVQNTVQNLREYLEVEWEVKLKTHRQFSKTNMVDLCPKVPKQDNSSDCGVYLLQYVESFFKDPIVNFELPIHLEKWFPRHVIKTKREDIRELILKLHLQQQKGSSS
# SENP8 block-1 – SENP8 (human) protease inhibition; recombinant SENP8, Nedd8 substrate fluorescence; inhibition, % at 20 µM; 360,000 tested, 0.64% active; AID 602440; in the data active means inhibition mostly above about 40%, no sharp cut-off; inactive means mostly below about 27%
# Target sequence (Q96LD8 whole entry, looked up): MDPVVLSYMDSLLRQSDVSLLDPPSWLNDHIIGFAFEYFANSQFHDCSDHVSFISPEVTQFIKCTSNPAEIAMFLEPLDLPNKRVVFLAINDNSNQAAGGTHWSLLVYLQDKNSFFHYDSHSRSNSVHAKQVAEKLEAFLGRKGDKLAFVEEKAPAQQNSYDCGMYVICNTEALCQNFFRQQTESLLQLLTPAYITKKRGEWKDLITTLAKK
# SENP8 block-2 – SENP8 protease inhibition; inhibition, % at 10 µM; purified SENP8, Z-RLRGG-aminoluciferin cleavage, luminescence; Q96LD8; 330,000 tested, 1.2% active; in the data active means inhibition above about 50%
# Platelet DG rel – platelet dense granule release activity; inhibition, %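 (compounds screened at 7.5 µM in platelet-rich plasma)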; AID 1663; 300,000 tested, 0.22% active; human platelet-rich plasma, SFLLRN dense granule ATP release, luminescence;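 active means mean replicate score, as percent of positive control, at or above 50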
# SENP8 confirm – human SENP8 inhibition, confirmed | shares compounds with SENP7 inh | Recombinant SENP8, Z-RLRGG-aminoluciferin luminescence, 60 min | inhibition, % at 12.5 µM | 6,200 tested, 40% active | AID 488912;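 active means mean inhibition across replicates above about 50%, limit read from the data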
# SENP6 confirm – confirmation of human SENP6 protease inhibitors; shares compounds with SENP7 inh; recombinant SENP6, Z-RLRGG-aminoluciferin luminescence; inhibition, % at 12.5 µM; 6,200 tested, 58% active
# SENP7 conf – human SENP7 inhibition, confirmed. 6,200 tested, 69% active. AID 488917. recombinant SENP7, Z-RLRGG-aminoluciferin luminescence, 40 min. inhibition, % at 12.5 µM. shares compounds with SENP7 inh
# Casp3 SENP sel – inhibits human caspase-3 in SENP selectivity test. shares compounds with SENP7 inh. purified caspase-3, Z-DEVD-aminoluciferin luminescence, 60 min. inhibition, % at 12.5 µM. 6,200 tested, 60% active. AID 488918;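 active means mean inhibition above about 50%, limit read from the data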;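 further: plate controls were enzyme with DMSO for no effect and wells without caspase-3 for full effect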
# Luc interf – interferes with luciferase luminescence in SENP counter-screen. shares compounds with SENP7 inh. Pre-incubated SENP8/Z-RLRGG-aminoluciferin, luciferase luminescence interference. inhibition, % at 12.5 µM. 6,200 tested, 39% active. AID 488919;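 active means mean inhibition above about 50% when retested at one dose, limit read from the data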;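 further: plate controls were DMSO wells with completed reaction for no effect and substrate without enzyme for full effect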
# * hit, by the source's call; i = inactive; nt = not tested or not shown.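 How the source made its calls, unless noted: active means mean inhibition above about 50% in the one-dose retest (limit read from the data); inactive means the rest.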
SMILES,SENP6 inh,SENP7 inh,SENP8 block-1,SENP8 block-2,Platelet DG rel,SENP8 confirm,SENP6 confirm,SENP7 conf,Casp3 SENP sel,Luc interf
O=C(/C=C\Nc1ccccn1)c1ccc(Cl)cc1,95*,8,-180,95*,nt,36,77*,88*,75*,31
O=c1c2c3c(sc2nc2n1CCCCC2)CCCC3,62*,33,4,21,5,22,45,57*,56*,16
O=C(COc1ccc2ccccc2c1)Nc1nccs1,61*,77*,3,66*,-14,42,89*,99*,81*,76*
O=C(CN1CCN(Cc2ccc3c(c2)OCO3)CC1)NCC(F)(F)F,-4,1,4,2,1,nt,nt,nt,nt,nt
O=C(N/N=C/c1ccc(OCc2ccccc2)cc1)c1ccncc1,2,-8,-12,-11,-2,nt,nt,nt,nt,nt
O=C(CCS(=O)(=O)Cc1ccccc1)Nc1ncc([N+](=O)[O-])s1,88*,83*,7,84*,4,-1,83*,97*,71*,82*
O=C(O)c1ccc(COc2ccc(Cl)cc2)o1,79*,82*,16,80*,-5,91*,90*,97*,32,89*
CC(C)(O)CC[C@@H](O)[C@](C)(O)[C@H]1CC[C@@]2(O)C3=CC(=O)[C@@H]4C[C@@H](O)[C@@H](O)C[C@]4(C)[C@H]3CC[C@]12C,-4,2,9,3,6,nt,nt,nt,nt,nt
COc1ccc(C(=O)c2nccc3cc(OC)c(OC)cc23)cc1OC,89*,92*,65*,95*,nt,86*,92*,81*,49,2
CC(=O)CC(=O)Nc1ccc(Cl)cn1,-9,-8,5,-11,5,nt,nt,nt,nt,nt
Cc1cc(=O)n2ccccc2c1C#N,-4,0,-280,-3,6,nt,nt,nt,nt,nt
CC(=O)c1ccc(-c2ccc(C(=O)NC3CC(C)(C)NC(C)(C)C3)o2)cc1,-8,-6,i,-4,0,nt,nt,nt,nt,nt
O=C(COC(=O)CNS(=O)(=O)c1cc(C(F)(F)F)ccc1Cl)NC1CC1,-4,5,8,1,nt,nt,nt,nt,nt,nt
CC1CN(C(=O)CNC(=O)COc2ccccc2)CC(C)O1 (centres undefined),-11,3,2,-7,nt,nt,nt,nt,nt,nt
COc1ccc(OC)c(NC(=O)Nc2nnc([C@@H]3O[C@H](CO)[C@@H](O)[C@H]3O)s2)c1,nt,nt,15,nt,nt,nt,nt,nt,nt,nt
Clc1ccc2nc(-c3ccccc3)cn2c1,95*,97*,-147,92*,19,4,86*,99*,91*,33
COc1ccc(OC)c(S(=O)(=O)N2CCC(C(=O)N3CCCC3)CC2)c1,-18,1,7,9,4,nt,nt,nt,nt,nt
Cc1ccc(NC(=O)/C(Cl)=C\c2ccccc2)cc1,94*,91*,17,86*,5,83*,87*,100*,84*,75*
Cc1ccc(C(=O)O/N=C(\N)c2ccccn2)cc1,99*,101*,9,98*,104*,99*,99*,102*,98*,88*
COc1ccccc1/C=N/Nc1cc(N(C)C)nc(N(C)C)n1,38,49,-74,22,14,nt,nt,nt,nt,nt
COc1ccc2nc(NC(=O)c3ccccc3[N+](=O)[O-])sc2c1,12,-1,15,1,3,nt,nt,nt,nt,nt
COc1cc(OC)cc(C2=Cc3ccc(OC)cc3C(CC(C)=O)N2c2ccc(C#CCCO)cc2)c1 (centres undefined),nt,nt,-399,nt,nt,nt,nt,nt,nt,nt
O=C1NC(=S)S/C1=C/c1ccc(OC(=O)c2ccco2)cc1,76*,29,27,46,-7,21,32,9,26,10
O=C(Nc1ncccc1O)c1ccc(OCC2CCCO2)cc1 (centres undefined),45,51*,-2,21,31,44,42,77*,82*,49
CC(C)c1ccc(CC(=O)N2CCC2(C)C(=O)NS(=O)(=O)c2ccc(Cl)s2)cc1 (centres undefined),nt,nt,8,nt,nt,nt,nt,nt,nt,nt
SMILES,SENP6 inh,SENP7 inh,SENP8 block-1,SENP8 block-2,Platelet DG rel,SENP8 confirm,SENP6 confirm,SENP7 conf,Casp3 SENP sel,Luc interf
CCCOc1ccc2cc(-c3ccccn3)c(=O)oc2c1,98*,101*,-402,96*,44,81*,85*,101*,88*,38
O=C(CN1C(=O)NC2(CCCC2)C1=O)N1CCN(S(=O)(=O)c2cc(Cl)ccc2Cl)CC1,17,7,1,0,nt,nt,nt,nt,nt,nt
COc1cccc(C(=S)N2CCOCC2)c1OS(=O)(=O)c1ccc(Cl)cc1,-20,3,4,-7,-5,nt,nt,nt,nt,nt
FC(F)(F)Oc1ccc(Nc2nc3ccccc3o2)cc1,41,23,13,4,2,nt,nt,nt,nt,nt
Nc1ccccc1-c1nnc(-c2ccc(-c3ccccc3)cc2)o1,14,96*,-272,77*,12,8,10,16,51*,-4
NC(=O)c1ccsc1NC(=O)c1cccs1,-12,3,-106,-1,3,nt,nt,nt,nt,nt
CCCCNC(=O)NS(=O)(=O)c1ccc(NC(=O)CCC(=O)c2cccs2)cc1,3,-5,10,-11,3,nt,nt,nt,nt,nt
CC1CN(CC(O)COCc2ccc3c(c2)OCO3)CC(C)O1 (centres undefined),-23,-10,-4,-11,0,nt,nt,nt,nt,nt
O=C(NCCCO)C(=O)Nc1cc2c3c(c1)CCN3C(=O)CC2,-15,-2,15,-11,-29,nt,nt,nt,nt,nt
O=C(COC(=O)c1ccccc1[N+](=O)[O-])c1ccc(C2CCCCC2)cc1,90*,98*,12,89*,3,12,77*,52*,79*,16
Cc1ccc(CN2CC(C(=O)N(Cc3nnc(-c4ccccc4Cl)o3)C3CC3)CC2=O)cc1 (centres undefined),-9,8,5,-7,12,nt,nt,nt,nt,nt
Cc1nn2cc(-c3ccc(Cl)cc3)nc2s1,81*,87*,11,54*,12,-4,3,26,24,4
O=C1NC(c2cc(Cl)cc([N+](=O)[O-])c2O)Nc2ccccc21 (centres undefined),87*,17,18,69*,-2,9,25,15,27,33
COc1cc(C2N=C(c3ccccc3)NO2)cc(Br)c1O (centres undefined),91*,28,-165,77*,2,85*,84*,92*,58*,85*
Cc1ccc(CC(=O)Nc2ncc([N+](=O)[O-])s2)cc1,91*,63*,-175,88*,-10,93*,93*,99*,91*,55*
Cc1cccc(S(=O)(=O)Nc2cccc3c2C(=O)c2ccccc2-3)c1,1,-5,17,-4,-1,nt,nt,nt,nt,nt
Cc1ccc2c(c1)c(=O)c1c3n2CCN(C(=O)CCl)C3CC1 (centres undefined),50*,31,-179,27,3,24,60*,17,5,-4
CC(=O)c1sc(NC(=O)c2cnc(Cl)c(Cl)c2)nc1C,84*,66*,-28,77*,12,12,54*,28,91*,82*

# Bioassay records deposited in PubChem by several laboratories.
